Data taken from publication PMC4336329 (PLoS ONE, 2015).
About 2,200 (0.71%) of roughly 310,000 compounds showed an effect of 50% or more. The effect is printed as a negative number. What follows is part of a selection rich in strong results, with near analogues and random picks from the rest.

Molecular target: human ether-à-go-go-related gene (hERG) potassium channel (human, UniProt Q12809)
Test: primary screen, population patch clamp on CHO cells stably expressing hERG; higher = less effect of the substance

human ether-à-go-go-related gene (hERG) potassium channel, sequence (Q12809 whole entry, looked up): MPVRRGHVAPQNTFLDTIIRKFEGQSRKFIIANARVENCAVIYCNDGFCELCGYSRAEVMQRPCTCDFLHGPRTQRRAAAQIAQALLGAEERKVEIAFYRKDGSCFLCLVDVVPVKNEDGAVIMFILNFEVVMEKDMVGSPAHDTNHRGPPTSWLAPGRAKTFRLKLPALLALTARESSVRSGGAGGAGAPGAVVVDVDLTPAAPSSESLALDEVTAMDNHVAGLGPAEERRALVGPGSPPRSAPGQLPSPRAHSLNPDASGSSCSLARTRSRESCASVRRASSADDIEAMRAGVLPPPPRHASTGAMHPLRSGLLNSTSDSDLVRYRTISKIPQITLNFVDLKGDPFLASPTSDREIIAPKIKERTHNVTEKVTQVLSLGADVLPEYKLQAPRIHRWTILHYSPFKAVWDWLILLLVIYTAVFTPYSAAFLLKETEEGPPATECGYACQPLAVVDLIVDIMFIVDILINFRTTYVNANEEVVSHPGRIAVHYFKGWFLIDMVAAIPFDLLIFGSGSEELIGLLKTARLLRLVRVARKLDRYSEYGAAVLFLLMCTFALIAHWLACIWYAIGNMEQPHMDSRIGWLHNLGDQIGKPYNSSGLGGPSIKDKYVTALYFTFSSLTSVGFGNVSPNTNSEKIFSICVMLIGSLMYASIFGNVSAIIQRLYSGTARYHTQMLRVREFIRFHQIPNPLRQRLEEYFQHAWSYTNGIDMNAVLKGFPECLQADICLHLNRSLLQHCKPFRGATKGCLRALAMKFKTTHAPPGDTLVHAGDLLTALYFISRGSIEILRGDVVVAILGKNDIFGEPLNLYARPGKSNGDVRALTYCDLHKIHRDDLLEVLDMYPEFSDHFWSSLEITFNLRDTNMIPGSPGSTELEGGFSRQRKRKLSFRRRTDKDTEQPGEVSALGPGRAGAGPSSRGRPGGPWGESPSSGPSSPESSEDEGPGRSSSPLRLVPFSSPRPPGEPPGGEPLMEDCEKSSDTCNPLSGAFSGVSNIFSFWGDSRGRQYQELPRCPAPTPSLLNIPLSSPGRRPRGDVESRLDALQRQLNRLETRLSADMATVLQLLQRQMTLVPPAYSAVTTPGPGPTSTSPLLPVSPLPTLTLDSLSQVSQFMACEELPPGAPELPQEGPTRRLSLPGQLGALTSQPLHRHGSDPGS

Structure (SMILES)	hERG current change (%, negative = inhibition) at 1uM [%]
CN(C)S(=O)(=O)N1CCN(c2cc(Cl)ccc2Cl)CC1	16.5
COc1cc(-c2nc3ccccn3c2NCC2CCCO2)ccc1O (centres unmarked)	2.7
O=S(=O)(c1ccccc1)N1CCC(O)(CN2CCN(c3ccccc3)CC2)CC1	14.8
Cc1cccn2c(=O)c3cc(C(=O)NC4CCCC4)c(=N)n(CCc4ccccc4)c3nc12	-33.8
CCCCOc1ccc(Cc2c(COCC)[nH]c(=S)[nH]c2=O)cc1	13
CCN(CC(=O)NCc1ccc(F)cc1)C(=O)CN1CCN(c2ccc(OC)cc2)CC1.O=C(O)C(=O)O	-21.1
Cn1nc2c(c1C(=O)N1CCCC(C(=O)c3cc(F)ccc3F)C1)CCCC2 (centres unmarked)	10.8
Cc1noc(C)c1C(=O)Nc1nc2ccc(F)cc2s1	2.2
CN(C)CCNC(C(=O)Nc1cccc(C(F)(F)F)c1)c1ccccc1.O=C(O)C(=O)O (centres unmarked)	-14.6
COc1ccc(CNC(=O)C(C)Sc2nc3ccccc3c(=O)n2CCCN2CCOCC2)cc1 (centres unmarked)	-95
O=C(CCN1CCN(c2ccccc2)CC1)N/N=C/c1ccccc1O	9.66
OCCN(Cc1nc(-c2ccc3c(c2)OCO3)no1)Cc1cccs1	7.42
Cc1ccc(C(OCC(O)CN2CCCCC2)c2ccccc2)cc1 (centres unmarked)	-68.6
Cc1cc(C)c2cc(CN(CCO)C(=O)Nc3ccc(Cl)cc3)c(=O)[nH]c2c1	3.03
O=C(NCC1COc2ccccc2O1)c1ccc(NC(=O)c2ccco2)cc1 (centres unmarked)	-1.42
CCOC(=O)c1ccc2c(c1)n(CC)c(/C=C/Nc1ccccc1)[n+]2CC.[I-]	-86.7
CCN1CCC(n2nccc2NC(=O)c2ccccc2Cl)CC1	10.5
Cc1ccccc1-c1nc(CN2CCC(C(=O)NCCC3=CCCCC3)CC2)c(C)o1	-32
CCS(=O)(=O)c1ccc(O)c(NC(=O)COc2ccccc2)c1	12.6
Cc1cc(C)cc(N2C(=O)NC(=O)/C(=C\c3cccn3-c3ccccc3)C2=O)c1	-0.0202
CC(Nc1nc(N2CCCCC2)nc2ccccc12)c1ccccc1 (centres unmarked)	-14.4
O=C(c1cc(-c2ccncc2)nc2ccc(Br)cc12)N1CCN(c2ccccn2)CC1	-9.18
CC(=O)NCCC(=O)Nc1nc2ccc(Oc3ccccc3)cc2s1	2.19

Structure (SMILES)	hERG current change (%, negative = inhibition) at 1uM [%]
CC1CCN(CCc2nc3cc(NC(=O)COc4ccc([N+](=O)[O-])cc4)ccc3n2C)CC1	-2.45
COc1ccc(NC(=O)CSc2n[nH]c(-c3ccccn3)n2)cc1	13
Br.O=C(CN1C2=NCCCN2c2ccccc21)c1ccc([N+](=O)[O-])cc1	-54
O=C(COc1ccc(Br)cc1CNC1CCCCC1)NCCc1ccccc1	-59
Cc1sc2nc(CN3CCOCC3)nc(NS(=O)(=O)c3ccc4c(c3)OCCO4)c2c1C	13.1
O=C(COc1ccc2ccccc2c1)N1CCN(C2CCN(Cc3ccccc3)CC2)CC1	-69.6
COc1ccc(CCNC(=O)C2CCN(Cc3nc(-c4cccc(Cl)c4)oc3C)CC2)cc1OC	-80.9
COc1cccc2c3c(c(C)nc12)CCN3c1ccccc1	-8.76
COc1cc(S(=O)(=O)Nc2ncn[nH]2)ccc1Cl	13.5
COc1ccc(/C=N/NC(=O)c2ccc(F)cc2)cc1CN1CCc2cc(OC)c(OC)cc2C1C (centres unmarked)	-99.1
CC1CCCCC1NC(=O)Cn1cccc1C(=O)c1ccccc1 (centres unmarked)	14
O=C(NC1CCN(Cc2ccccc2)CC1)C1CCN(S(=O)(=O)c2ccc(Cl)cc2)CC1	-16.9
CCOc1ccc(NC(=O)CC2C(=O)N(c3cccc(OC)c3)C(=O)N2CCOC)cc1 (centres unmarked)	3.67
CCN1CCN(c2cc(C)c3cc(NC(=S)NCCCOC)ccc3n2)CC1	12.1
CCOC(=O)C1(CCOc2ccccc2)CCN(Cc2ccc(COC)o2)CC1	-41.9
COc1ccc(CCNc2c3ccccc3nc3ccccc23)cc1OC.Cl	-59.8
Cn1c(CCN2CCCC2)nc2cc(NS(=O)(=O)c3ccc(Cl)cc3)ccc21	-62
CCOC(=O)CCCCC(=O)c1[nH]c(=O)[nH]c1CSc1nnc2c3ccccc3n(C(C)C)c2n1	-0.434
N=c1c(S(=O)(=O)c2ccccc2)cc2c(=O)n3ccccc3nc2n1CC1CCCO1 (centres unmarked)	-17
CC(C)CC(=O)OCC(=O)Nc1ccccc1Sc1ccccc1	11.1
COc1ccc(NC(=O)CN2CCC(C(N)=O)CC2)cc1	2.62
CCOC(=O)N1CCN(C(=O)/C(=C/c2cccs2)NC(=O)c2cccs2)CC1	-6.55
Cc1ccccc1S(=O)(=O)N1[C@@H](c2ccc(F)cc2)C(C(=O)O)=CC[C@H]1c1ccc(Cl)cc1	8.27

Structure (SMILES)	hERG current change (%, negative = inhibition) at 1uM [%]
CCCCOc1ccc(NC(=O)CN2CCN(Cc3ccccc3)CC2)cc1	1.72
Cc1ccc(-n2ncc3c2CC(C)(C)CC3NC(=O)c2ccc[n+]([O-])c2)cc1 (centres unmarked)	7.22
COc1ccc(OC)c(-n2c(CN3CCC(C(N)=O)CC3)nc3ccccc3c2=O)c1	7.22
CCOc1ccc2[nH]c(=O)c(CN(CCN3CCOCC3)Cc3nnnn3C(C)(C)CC)cc2c1	12.1
Cc1ccc(Sc2cc(NCCCO)c([N+](=O)[O-])c3nonc23)cc1	5.43
COc1cc(C2C(C#N)=C(N)Oc3cc(C)oc(=O)c32)cc(OC)c1OC (centres unmarked)	20.5
CCCOc1ccc(/C=c2\sc3nc(-c4ccco4)nn3c2=O)cc1OCC	5.32
O=C(/C=C/c1ccc(-c2ccccc2)o1)c1ccccc1	10.1
CCN1CCN(c2nc(-c3cccnc3)nc3ccccc23)CC1.Cl	-18.4
Cc1ccc(CN2CCN(Cc3nc(C(C)C)cs3)CC2CCO)cc1 (centres unmarked)	-50.8
COc1ccc(C[C@@H]2CN3C(=NC[C@@H]3C)N2C[C@H](C)NC(=O)CCC2CCCCC2)cc1	-20.8
O=c1c2ccccc2nc(SCCN2CCCCC2)n1CCc1ccccc1	-10
COCc1cc(=O)[nH]c(Nc2nc(C)c3cc(OC)ccc3n2)n1	10
O=C(Nc1cccc(Cl)c1N1CCCC1)c1ccco1	16.2
O=S(=O)(NCCN1CCCC1)c1ccc(Br)cc1	3.89
CCCn1cc(CN2CCC(Cc3ccccc3)(C(=O)OCC)CC2)c(C)n1	-14
C/C(CC(=O)Nc1cccc(Cl)c1Cl)=N\NC(=O)c1ccccc1C	8.35
COc1ccc(C(=O)C2CCN(C(=O)c3ccc(OC)cc3)CC2)cc1	-76
CC(C)Cc1ccc(C(C)C(=N)N)cc1.Cl (centres unmarked)	10.2
CC1CCN(CCCn2c(=S)[nH]c3ccccc3c2=O)CC1	-13.5
CCOC(=O)C1(Cc2ccccc2)CCN(Cc2cccn2-c2nccs2)CC1	-69.8
CCOC(=O)C1(CCc2ccccc2)CCN(CC(O)CO)CC1 (centres unmarked)	1.26
CCC(C)N(CCNC(=O)CC1Oc2ccccc2NC1=O)C1CCCCC1 (centres unmarked)	-35.6

Structure (SMILES)	hERG current change (%, negative = inhibition) at 1uM [%]
CCOc1ccc(NC(=O)CN2CCN(CC(=O)Nc3ccc(OC)cc3OC)CC2)cc1	-58.2
CCOC(=O)c1c(CN(CC)CC)n(-c2ccccc2)c2ccc(O)cc12	-45.6
O=C(NCCCO)c1ccc2[nH]c3ccccc3c2c1	13.4
COc1ccccc1CN1CCC(CNS(=O)(=O)c2cc(-c3cc(C)no3)ccc2OC)CC1	-33.2
CCCCn1c(NC(=O)c2ccco2)c(C(=O)OCC)c2nc3ccccc3nc21	-22
CCCCCCCCCCOC(=O)Cn1c(COc2ccccc2)[n+](C)c2ccccc21.[Cl-]	-46.5
CN(C)CCCNC(=O)/C(=C\c1ccc(-c2cccc([N+](=O)[O-])c2)o1)NC(=O)c1ccccc1	-77.9
C=CCNc1nc(N2CCCC2)nc2ccccc12	-66
CCCC(O)(CCN1CCOCC1)c1ccc(Cl)cc1 (centres unmarked)	6.26
Cc1c(C(=O)OCC(=O)Nc2ccc(C(N)=O)cc2)cccc1[N+](=O)[O-]	11
Cc1ccc(N(CC(O)CN2CCOCC2)S(=O)(=O)c2ccc([N+](=O)[O-])cc2)cc1 (centres unmarked)	-49.1
COc1ccc(-n2c(SCC(=O)Nc3nccs3)nnc2-c2ccoc2C)cc1	-79.4
Cc1ccc(-n2ccnc2SCC(=O)N(CC(C)C)C2CCS(=O)(=O)C2)c(C)c1 (centres unmarked)	-3.07
Cc1ccc(C(=O)Oc2ccc(Cl)c3cccnc23)cc1[N+](=O)[O-]	15
CN1CCN(C(CNS(=O)(=O)c2ccc(Br)cc2)c2ccc3c(c2)OCO3)CC1 (centres unmarked)	-59.5
CCN1CCN(c2nc(Nc3cccc(C)c3)nc(N)c2[N+](=O)[O-])CC1	-36.9
N#CCCn1cc(C(=O)Nc2ccc(F)cc2)c(-c2ccc([N+](=O)[O-])cc2)n1	6.48
Cc1ccc(S(=O)(=O)N2CCCC2C(=O)Nn2cnnc2)cc1 (centres unmarked)	11.7
CCC(=O)Nc1nnc(S(=O)(=O)N(CC)c2ccc(OC)cc2)s1	23.9
O=C(CSC(=S)N1CCCCC1)c1c(F)cccc1F	21.7
CCN1CCCC1Cn1cnc2c([nH]c3cccc(Cl)c32)c1=O (centres unmarked)	-38.7
CCOC(=O)C1(CCCc2ccccc2)CCN(CCCn2cccn2)CC1	-84.6
COC(=O)c1ccc(C(=O)NC2CCCc3c2cnn3-c2ccc(C)c(C)c2)cc1 (centres unmarked)	12.4
